# Source: PubChem BioAssay
# Active and inactive are the calls of the source. Unless noted, no rule for the calls is given here.
# What was measured:
# [1] = system: Wnt5a (protein binding on small-molecule microarray); assay: Wnt5a binders on small-molecule microarray, primary screen, biophysical, 635/667 nm fluorescence (AID 1142); conditions: 635 nm fluorescence, higher = more signal;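 also: fluorescence read at 667 nm with signal to noise per printed feature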
# [2] = cell viability in Huh7 cells, primary screen, cytotoxicity control for HCV replication inhibitor project, CellTiter-Glo luminescence, basal, 48 h (AID 1143); conditions: Huh7 HCV replicon, higher = more signal, called active from +8 up or from −8 down;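 also: Huh7 hepatoma cells carrying a hepatitis C replication reporter with no stimulus; test concentration not given here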
# [3] = P. aeruginosa biofilm formation inhibitors, primary screen, PAO1 strain, BacTiter-Glo luminescence, LB-PBS (AID 1144); conditions: 12 h, higher = more signal
# [4] = CREB reporter modulators without forskolin, primary screen, cell-based, PC12, CRE-LacZ reporter, unstimulated (AID 1145); conditions: no forskolin, luminescence, 4.5 h, higher = more signal, called active from +8 up or from −8 down
# [5] = CREB reporter modulators under forskolin, primary screen, cell-based, PC12, CRE-LacZ reporter, forskolin-stimulated (AID 1146); conditions: luminescence, 4.5 h, higher = more signal, called active from +8 up or from −8 down;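 also: PC12 cells with 6xCRE LacZ reporter stimulated by forskolin 10 µM; beta-galactosidase reporter signal reflecting CREB driven transcription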
# [6] = biological target: Streptavidin (Streptomyces avidinii) (UniProt P22629); assay: streptavidin binders on small-molecule microarray, primary screen, artefact control for SMM compound annotation, biophysical, 635/667 nm fluorescence (AID 1147); conditions: streptavidin binding, higher = more signal;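 also: signal reflects streptavidin binding to arrayed compounds as a control protein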
# [7] = small-molecule binders of probe aInhba, primary screen, biochemical, small-molecule microarray, 635/667 nm fluorescence (AID 1148); conditions: higher = more signal;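 also: score merges 667nm spot fluorescence with signal-to-noise for antibody binding to printed compounds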
# Torsin-1A (Homo sapiens) [8] = biological target: Torsin-1A (Homo sapiens) (UniProt O14656); assay: torsin A binders from cell lysate, primary screen, small-molecule microarray, wild-type, 635/667 nm (AID 1149); conditions: COS7 hTOR1A-WT lysate, 635 nm fluorescence, higher = more signal
# Torsin-1A (Homo sapiens) [9] = biological target: Torsin-1A (Homo sapiens) (UniProt O14656); assay: small-molecule binders of mutant TOR1A in lysate, primary screen, cell lysate, small-molecule microarray, COS7 lysate, 635/667 nm fluorescence (AID 1150); conditions: COS7 hTOR1A mutant lysate, 635 nm fluorescence, higher = more signal;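 also: score pools 667 nm emission and signal to noise measuring lysate protein binding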
# [10] = system: Sonic hedgehog protein (Shh); assay: small-molecule binders of Shh protein, primary screen, biochemical, small-molecule microarray, 635/667 nm fluorescence (AID 1151); conditions: small-molecule microarray binding, 635 nm fluorescence; higher = more signal;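 also: Shh protein binding to compounds spotted on small-molecule microarray slides; score combines spot fluorescence intensity with signal-to-noise across triplicate slides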
# [11] = E. coli DRC41 culture turbidity changes, primary screen, E. coli filamentation inducer project, strain DRC41, OD650, 48 h (AID 1152);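 also: E. coli MC1000 strain DRC41 lacking acrAB efflux pump and sulA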; conditions: E. coli DRC41 (acrAB sulA), higher = more signal, called active from +8 up or from −8 down
# [12] = small-molecule binders of probe aLefty1, primary screen, biochemical, small-molecule microarray, 635/667 nm fluorescence (AID 1153); conditions: higher = more signal;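 also: score merges spot fluorescence with signal-to-noise ratio from the scanned slide images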
# [13] = PSAC antagonists in infected red cells, primary screen, cell-based, P. falciparum Indochina, OD700, 1 h (AID 1154); conditions: P. falciparum Indochina infected RBC osmotic lysis, higher = more signal, called active from +8 up or from −8 down
# [14] = PSAC antagonists in infected red cells, primary screen, cell-based, P. falciparum Indochina, OD700, 2 h (AID 1155);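 also: lysis reports solute entry through the parasite surface anion channel PSAC; channel blockers reduce lysis of infected cells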; conditions: P. falciparum Indochina infected erythrocytes, osmotic lysis OD700; higher = more signal, called active from +8 up or from −8 down
# [15] = osmotic lysis modulators in infected erythrocytes, primary screen, PSAC antagonist project, cell-based, P. falciparum Indochina, OD700, 3 h (AID 1156); conditions: higher = more signal, called active from +8 up or from −8 down
# [16] = PSAC antagonists in infected red cells, primary screen, cell-based, P. falciparum Indochina, OD700, 18 h (AID 1157); conditions: P. falciparum Indochina infected erythrocytes, osmotic lysis OD700, 18 h; higher = more signal, called active from +8 up or from −8 down
# [17] = modulators of S6 phosphorylation in cells, primary screen, cell-based, A549, cytoblot, luminescence, serum-stimulated (AID 1158); conditions: A549 phospho-S6 cytoblot, 5 h, higher = more signal;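 also: serum-stimulated A549 lung adenocarcinoma cells; signal is phosphorylated S6 detected by cytoblot immunostaining with HRP secondary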
# [18] = biological target: NADPH oxidase 2 (Homo sapiens) (UniProt P04839); assay: NOX2-dependent H2O2 signal modulators, primary screen, NOX inhibitor project, cell-based, HEK293-NOX2, PMA-stimulated, Amplex Red fluorescence (AID 1159); conditions: 45 min, higher = more signal, called active from +8 up or from −8 down; also: test concentration not given here
# [19] = biological target: NADPH oxidase 4 (Homo sapiens) (UniProt Q9NPH5); assay: NOX4-dependent H2O2 signal modulators, primary screen, NOX inhibitor project, cell-based, HEK293-NOX4, tetracycline-induced, Amplex Red fluorescence (AID 1160); conditions: 45 min, higher = more signal, called active from +8 up or from −8 down
# [20] = biological target: NADPH oxidase 5 (Homo sapiens) (UniProt Q96PH1); assay: NOX5-dependent H2O2 signal modulators, primary screen, NOX inhibitor project, cell-based, HEK293-NOX5, Amplex Red fluorescence (AID 1161); conditions: HEK293-NOX5, ionomycin, 45 min, higher = more signal
# NADPH oxidase 5 (Homo sapiens), sequence (Q96PH1 whole entry, looked up): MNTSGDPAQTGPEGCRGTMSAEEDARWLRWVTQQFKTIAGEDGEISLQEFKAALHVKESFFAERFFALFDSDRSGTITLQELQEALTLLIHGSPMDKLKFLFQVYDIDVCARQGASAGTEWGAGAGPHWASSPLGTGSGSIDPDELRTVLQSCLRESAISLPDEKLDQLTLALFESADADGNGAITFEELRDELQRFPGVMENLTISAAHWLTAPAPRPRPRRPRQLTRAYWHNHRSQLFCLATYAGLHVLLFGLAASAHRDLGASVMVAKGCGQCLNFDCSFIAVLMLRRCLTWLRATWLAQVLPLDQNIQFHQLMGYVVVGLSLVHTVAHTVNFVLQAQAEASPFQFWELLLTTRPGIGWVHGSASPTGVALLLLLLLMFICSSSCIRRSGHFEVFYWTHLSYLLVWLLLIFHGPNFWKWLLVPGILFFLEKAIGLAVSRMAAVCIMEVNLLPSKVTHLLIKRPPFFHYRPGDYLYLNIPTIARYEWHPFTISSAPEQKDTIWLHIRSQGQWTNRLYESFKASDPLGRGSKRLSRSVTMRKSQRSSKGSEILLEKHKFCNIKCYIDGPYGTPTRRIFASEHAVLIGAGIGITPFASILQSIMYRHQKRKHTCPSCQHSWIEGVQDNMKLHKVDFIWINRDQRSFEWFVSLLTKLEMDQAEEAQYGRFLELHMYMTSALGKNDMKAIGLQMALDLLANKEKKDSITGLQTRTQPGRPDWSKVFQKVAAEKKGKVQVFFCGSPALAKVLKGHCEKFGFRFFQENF
# NADPH oxidase 4 (Homo sapiens), sequence (Q9NPH5 whole entry, looked up): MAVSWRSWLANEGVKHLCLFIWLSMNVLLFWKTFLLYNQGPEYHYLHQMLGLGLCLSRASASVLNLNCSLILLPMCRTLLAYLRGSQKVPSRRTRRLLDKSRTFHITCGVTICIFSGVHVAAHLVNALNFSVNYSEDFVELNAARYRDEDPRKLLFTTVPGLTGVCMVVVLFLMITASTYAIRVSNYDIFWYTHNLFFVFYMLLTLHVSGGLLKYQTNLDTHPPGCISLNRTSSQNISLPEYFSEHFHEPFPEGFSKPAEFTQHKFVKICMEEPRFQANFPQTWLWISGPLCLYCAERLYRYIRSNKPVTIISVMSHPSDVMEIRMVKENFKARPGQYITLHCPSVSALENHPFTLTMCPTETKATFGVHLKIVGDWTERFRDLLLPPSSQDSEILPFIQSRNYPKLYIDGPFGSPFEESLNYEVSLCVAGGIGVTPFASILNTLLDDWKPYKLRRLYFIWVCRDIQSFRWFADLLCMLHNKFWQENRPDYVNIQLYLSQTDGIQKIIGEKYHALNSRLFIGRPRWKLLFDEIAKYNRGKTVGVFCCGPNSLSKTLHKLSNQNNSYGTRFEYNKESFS
# Streptavidin (Streptomyces avidinii), sequence (P22629 whole entry, looked up): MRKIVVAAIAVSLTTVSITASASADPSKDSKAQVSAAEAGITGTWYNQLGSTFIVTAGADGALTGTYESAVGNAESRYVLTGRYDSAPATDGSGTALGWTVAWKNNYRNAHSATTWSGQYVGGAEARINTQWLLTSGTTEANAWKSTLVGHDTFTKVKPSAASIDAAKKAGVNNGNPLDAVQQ
# Torsin-1A (Homo sapiens), sequence (O14656 whole entry, looked up): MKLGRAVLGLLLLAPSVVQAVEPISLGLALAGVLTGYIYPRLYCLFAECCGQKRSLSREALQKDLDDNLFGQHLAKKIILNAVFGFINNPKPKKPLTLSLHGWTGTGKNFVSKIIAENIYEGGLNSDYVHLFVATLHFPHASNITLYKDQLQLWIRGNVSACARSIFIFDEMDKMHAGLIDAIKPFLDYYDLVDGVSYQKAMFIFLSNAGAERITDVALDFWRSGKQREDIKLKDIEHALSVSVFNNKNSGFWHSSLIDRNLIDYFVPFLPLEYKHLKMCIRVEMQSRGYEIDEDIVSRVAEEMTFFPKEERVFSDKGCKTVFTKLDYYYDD
# NADPH oxidase 2 (Homo sapiens), sequence (P04839 whole entry, looked up): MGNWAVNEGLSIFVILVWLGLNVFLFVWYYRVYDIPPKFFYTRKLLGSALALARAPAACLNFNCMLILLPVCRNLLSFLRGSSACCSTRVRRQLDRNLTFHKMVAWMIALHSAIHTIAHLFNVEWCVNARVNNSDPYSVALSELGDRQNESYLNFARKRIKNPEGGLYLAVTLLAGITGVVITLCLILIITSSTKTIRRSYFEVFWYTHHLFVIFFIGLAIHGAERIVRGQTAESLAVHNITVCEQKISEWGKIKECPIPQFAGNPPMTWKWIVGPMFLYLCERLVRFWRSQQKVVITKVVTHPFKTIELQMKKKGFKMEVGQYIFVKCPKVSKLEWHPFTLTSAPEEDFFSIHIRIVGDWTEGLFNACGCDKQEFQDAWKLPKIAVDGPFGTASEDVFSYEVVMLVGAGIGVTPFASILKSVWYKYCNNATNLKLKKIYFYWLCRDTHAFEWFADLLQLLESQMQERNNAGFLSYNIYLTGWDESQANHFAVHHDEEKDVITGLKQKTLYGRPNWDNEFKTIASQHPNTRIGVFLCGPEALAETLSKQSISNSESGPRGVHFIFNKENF
Structure (SMILES),composite z-score [1],z-score [2],z-score [3],z-score [4],z-score [5],composite z-score [6],composite z-score [7],composite z-score (Torsin-1A (Homo sapiens) [8]),composite z-score (Torsin-1A (Homo sapiens) [9]),composite z-score [10],z-score [11],composite z-score [12],z-score [13],z-score [14],z-score [15],z-score [16],z-score [17],z-score [18],z-score [19],z-score [20]
COCCOC(=O)N1C(=O)[C@@]2(c3ccccc31)[C@H](c1ccccc1OCCO)N1[C@H](c3ccccc3)[C@H](c3ccccc3)OC(=O)[C@H]1[C@@H]2C(=O)N1CCN(c2ncccn2)CC1,-0.0525,-2.08 (inactive),0.235 (inactive),-0.0688 (inactive),3.84 (inactive),0.498,-0.0102,0.447,0.489,1.34,-0.102 (inactive),0.0402,4.19 (inactive),2.16 (inactive),0.98 (inactive),1.49 (inactive),-0.248,-0.652 (inactive),-0.44 (inactive),0.183
COCCOC(=O)N1C(=O)[C@@]2(c3cc(C#Cc4ccc(OC)cc4)ccc31)[C@H](c1ccc(O)cc1)N1[C@H](c3ccccc3)[C@H](c3ccccc3)OC(=O)[C@H]1[C@@H]2C(=O)N1CCc2cc(OC)c(OC)cc2C1,0.164,-1.93 (inactive),-1.57 (inactive),-1.42 (inactive),-0.397 (inactive),1.25,0.0317,0.807,0.964,0.643,0.892 (inactive),0.134,1.92 (inactive),1.19 (inactive),0.401 (inactive),0.827 (inactive),0.035,0.478 (inactive),0.398 (inactive),1.08
CC(C)OC(=O)C=C1C[C@@H](c2ccccn2)O[C@@H](c2ccccn2)O1,0.144,-0.891 (inactive),0.589 (inactive),-0.0137 (inactive),-0.322 (inactive),0.546,-0.0001,0.0581,0.0457,1.7,-0.167 (inactive),-0.0559,5.54 (inactive),1.2 (inactive),-0.277 (inactive),0.562 (inactive),-0.0693,-0.223 (inactive),-0.461 (inactive),-0.405
COCCOC(=O)N1C(=O)[C@@]2(c3cc(C#CCC(C(=O)OC)C(=O)OC)ccc31)[C@H](c1ccccc1OCCO)N1[C@H](c3ccccc3)[C@H](c3ccccc3)OC(=O)[C@H]1[C@@H]2C(=O)NC[C@H](O)c1ccccc1,0.851,-4.23 (inactive),0.166 (inactive),-0.195 (inactive),2.22 (inactive),0.0919,0.158,0.555,0.389,1.98,-0.165 (inactive),0.557,1.95 (inactive),1.35 (inactive),-0.0048 (inactive),0.781 (inactive),0.213,1.57 (inactive),1.07 (inactive),1.41
C=CC[C@]1(C(=O)NCCCOC)N=C(c2ccc(OCCCO)cc2)O[C@H]1c1ccccc1CN=[N+]=[N-],1.11,-1.34 (inactive),0.162 (inactive),1.49 (inactive),-1.41 (inactive),0.828,0.149,0.883,0.749,-0.0138,-0.653 (inactive),0.443,13.6 (active),1.21 (inactive),1.37 (inactive),0.424 (inactive),-0.102,0.324 (inactive),0.649 (inactive),-0.973
C=C(CCCC)/C(=C/C[C@H](OC(=O)c1ccncc1)c1ccccc1OCCO)c1cnc2ccccc2c1,0.265,-0.401 (inactive),0.0698 (inactive),-0.583 (inactive),0.494 (inactive),1.74,-0.0471,0.609,0.712,1.45,-0.244 (inactive),0.11,23.7 (active),4.64 (inactive),1.08 (inactive),1.02 (inactive),0.0376,-1.22 (inactive),-0.281 (inactive),-1.45
COc1cc2c(cc1OC)CN(C(=O)[C@@H]1[C@H]3C(=O)O[C@H](c4ccccc4)[C@H](c4ccccc4)N3[C@H](c3ccccc3OCCO)[C@@]13C(=O)Nc1ccc(C#CCCO)cc13)CC2,0.283,-1.65 (inactive),0.219 (inactive),0.505 (inactive),-0.988 (inactive),0.442,0.196,0.0499,0.344,1.13,0.761 (inactive),0.751,2.28 (inactive),1.05 (inactive),0.85 (inactive),0.565 (inactive),0.212,1.29 (inactive),1.15 (inactive),0.301
C=C(COC)C(=O)CC[C@@H](OC(C)=O)c1ccc(CO)o1,0.111,0.622 (inactive),-0.238 (inactive),0.363 (inactive),0.283 (inactive),-0.374,0.138,0.463,1.06,2.14,0.0488 (inactive),0.0371,0.116 (inactive),-0.47 (inactive),0.195 (inactive),-0.38 (inactive),-0.142,0.663 (inactive),0.0844 (inactive),0.46
CC(C)C[C@@H]1NC(=O)[C@H](C(C)C)NC(=O)[C@@]23C(=O)N[C@@H](Cc4ccccc4)C2[C@H](C)[C@@]2(C)O[C@H]2C3/C=C/CC/C=C/CNC1=O (stereo not given in full),0.513,-3.05 (inactive),-1.07 (inactive),-0.319 (inactive),-1.23 (inactive),0.186,0.399,0.356,0.0386,1.71,-0.62 (inactive),0.131,4.9 (inactive),0.538 (inactive),0.841 (inactive),0.771 (inactive),0.116,-0.159 (inactive),0.338 (inactive),-0.477
